# Compound activity deposited in PubChem by several laboratories.
# ssDAF12 agonist: S. stercoralis DAF-12 nuclear receptor activators, primary screen, cell-based, luminescence, HEK293, GRIP1 co-expression, lit1-tk-luc | Nuclear hormone receptor DAF-12 (Strongyloides stercoralis) | HEK293 ssDAF-12/GRIP1 lit1-tk-luc reporter; % of 3 µM dafachronic acid response | activation, % at 6.8 µM | hit rate 1% among 370,000 | AID 652126, 2013;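 active = activation above the mean over all tested compounds plus 3 SD, cut at about 0.9% in these data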;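 also: 0% = DMSO-only wells and 100% = 3 µM delta7-dafachronic acid wells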
# esBAF inh: Bmi1 luciferase reporter increase in mESCs, primary screen, esBAF inhibitor project, mouse ES cells, Bmi1 luciferase knock-in, single point | 24 h; 100% = twice the neutral-well signal | reporter increase, % at 12.5 µM | hit rate 2% among 350,000 | AID 602393, 2012; in the data active = activation above about 40%; inconclusive = no clear call, values can overlap the other calls;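 also: 0% = median of the plate's neutral control wells and 100% = double that signal; a rise in the Bmi1 reporter signal indicates esBAF inhibition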
# hcDAF12 agonist: H. contortus DAF-12 nuclear receptor activators, primary screen, cell-based, luminescence, HEK293, lit1-tk-luc reporter | HEK293 hcDAF-12 lit1-tk-luc reporter; 0% DMSO, 100% Δ7-dafachronic acid | activation, % at 6.8 µM | hit rate 1.4% among 370,000 | AID 652067, 2013;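 active = activation above the mean of all tested compounds plus 3 SD, cut at about 5.5% in these data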;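 also: 100% = response to 3 µM Δ7-dafachronic acid high control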
# hgDAF12 agonist: H. glycines DAF-12 receptor agonists, primary screen, cell-based, luminescence, HEK293, GAL4 fusion, UAS-luciferase | Nuclear hormone receptor DAF-12 (Heterodera glycines), GAL4 fusion | HEK293 GAL4-hgDAF12 UAS-luciferase reporter, agonist luminescence; normalized to butyrate control | activation, % at 6.8 µM | hit rate 1.8% among 370,000 | AID 687014, 2013;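 active = activation above a cutoff set at the mean of all screened compounds plus 3 SD, cut at about 10% in these data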;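 also: 0% = DMSO wells and 100% = sodium butyrate wells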
# Wnt bcat act: Wnt/beta-catenin pathway activators, primary screen, cell-based, plate reader, single point; activation, % at 9.35 µM; Wnt/beta-catenin reporter cell assay, activator; hit rate 1.2% among 300,000; AID 743398, 2014; in the data active = activation above about 30%, passing the limit was not always enough; inconclusive = no clear call, values can overlap the other calls;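 also: 0% = neutral control wells and 100% = positive control wells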
# DAX1 StAR inh: DAX1 (NR0B1) inhibitors on StAR promoter, primary screen, cell-based, luminescence, SF-1 (NR5A1), full-length DAX-1; hit rate 1.1% among 370,000; HEK293T StAR-luciferase reporter, SF-1/DAX-1 repression relief; AID 652010, 2013; inhibition, % at 6.8 µM;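 active = inhibition above the mean over all tested compounds plus 3 SD, cut at about 3.6% in these data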;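 also: 0% = DAX-1 cells with DMSO and 100% = cells lacking DAX-1 with DMSO; higher inhibition means more luminescence from relief of DAX-1 repression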
# hgDAF12 ag: H. glycines DAF-12 receptor agonists, confirmation, cell-based, luminescence, HEK293, GAL4-LBD fusion; HEK293 GAL4-hgDAF12 luciferase reporter, agonist mode; percent of butyrate response; shares compounds with hgDAF12 agonist; activation, % at 6.8 µM; hit rate 80% among 3,300;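 active = mean activation over triplicate wells above the hit cutoff derived from the earlier primary screen, cut at about 11% in these data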;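 also: 0% = DMSO low control and 100% = 2 mM sodium butyrate high control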
# LXRb DAF12 ctr: LXR agonists, Gal4 luciferase reporter, confirmation, counter-screen for hgDAF-12 agonist project, cell-based, luminescence, HEK293, H. glycines campaign; 24 h; activation, % at 6.8 µM; 3,300 tested, under 10 active; shares compounds with hgDAF12 agonist;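 active = mean activation of the triplicate above a set limit carried over from the primary screen, none filed active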
# Target sequence (P55055 whole entry, looked up, the tested form may be a part): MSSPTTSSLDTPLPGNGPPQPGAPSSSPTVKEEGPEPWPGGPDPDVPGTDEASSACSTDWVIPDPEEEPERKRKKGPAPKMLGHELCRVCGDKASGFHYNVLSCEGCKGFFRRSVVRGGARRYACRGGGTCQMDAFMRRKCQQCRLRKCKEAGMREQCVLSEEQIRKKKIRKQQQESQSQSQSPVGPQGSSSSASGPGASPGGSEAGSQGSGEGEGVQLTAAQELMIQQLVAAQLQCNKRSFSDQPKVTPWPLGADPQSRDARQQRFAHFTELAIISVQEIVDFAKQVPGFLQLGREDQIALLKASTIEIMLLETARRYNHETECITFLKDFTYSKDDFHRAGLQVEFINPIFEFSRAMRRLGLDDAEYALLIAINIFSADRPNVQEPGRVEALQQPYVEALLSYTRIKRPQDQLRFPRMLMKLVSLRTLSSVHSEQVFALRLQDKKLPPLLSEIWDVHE
# * = called active by the depositor; u = inconclusive; x = no result given. This is a sample that favours compounds with a hit; in the whole collection about 4.2% have one here.
SMILES,ssDAF12 agonist,esBAF inh,hcDAF12 agonist,hgDAF12 agonist,Wnt bcat act,DAX1 StAR inh,hgDAF12 ag,LXRb DAF12 ctr
c1ccc2oc(-c3ccc4nc[nH]c4c3)nc2c1,0,47*,4,19*,x,3.8*,18*,1
O=C(Nc1ccc(SC(F)F)cc1)c1ccc(F)cc1,0,x,3,14*,17,3,14*,1
C(=N\NC1=Nc2cccc3cccc1c23)/c1cccnc1,0,x,5,16*,13,0,11*,0
Cc1ccc2nc(-c3ccc(Cl)cc3)c(Cc3cccc(Cl)c3)n2c1,-1,x,2,13*,4,3.9*,3,0
O=C(Nc1ccccn1)c1csc2c1CCCC2,0,x,6.0*,19*,17,3,16*,1
COc1cc(NC(=O)c2ccno2)cc(C(=O)Nc2cccc(C(F)(F)F)c2)c1,-1,-4,-3,-2,-6,-1,x,x
O=c1c2ccccc2nnn1COc1cccc(Cl)c1,-1,59*,1,13*,7,2,6,0
CC(C)(C)CC(=O)O/N=C(\N)c1ccccn1,0,x,6.3*,14*,11,3,13*,1
COc1ccc(/C=C/c2nnc(NC(C)=O)s2)cc1,0,-13,5,14*,37*,3,16*,1
COc1cccc(NC(=O)c2cnn(-c3ccccc3)c2C)c1,1.2*,7,6.3*,18*,21,3,14*,1
C=C(C)CSc1nnc([C@@H]2CCCN2)o1,-2,x,-1,-3,-1,1,x,x
O=C(Nc1ccc(Nc2ccccc2)cc1)c1ccc(Cl)cc1Cl,-1,x,-1,2,-1,-1,x,x
CO[C@@H]1CN(C)C(=O)c2cc(NC(=O)C3CCC3)ccc2OC[C@H](C)N(Cc2ccccn2)C[C@@H]1C,x,-2,x,x,x,x,x,x
COc1ccc(-c2cnn3c(N)c(S(=O)(=O)C(C)(C)C)cnc23)cc1,-1,18,0,-2,2,0,x,x
C[C@H]1CN([C@@H](C)CO)C(=O)c2cc(C#CCN(C)C)cnc2O[C@H]1CN(C)Cc1ccc(F)cc1,x,-2,x,x,x,x,x,x
CN1CCN(C(=O)C[C@@H]2CC[C@H](NC(=O)c3ccc4c(c3)OCO4)[C@H](CO)O2)CC1,x,-4,x,x,x,x,x,x
c1ccc2[nH]c(NCc3ccc4c(c3)OCO4)nc2c1,-1,38,3,14*,x,3,10,0
Nc1nc(CSc2n[nH]c(-c3ccccc3)n2)nc(Nc2ccccc2)n1,-2,x,-3,-4,x,-1,x,x
CN1C[C@@H]2[C@H](c3ccccc31)[C@H](CO)N2Cc1ccccc1Cl,x,-5,x,x,x,x,x,x
c1ccc2nc(-c3nccs3)ccc2c1,-1,x,0,9,8,2,x,x
N/C(=N\OC(=O)c1cccc([N+](=O)[O-])c1)c1ccccn1,0.9*,x,5.8*,15*,8,1,13*,1
CC1(C(=O)NS(=O)(=O)c2ccc(C#N)cc2)CCN1C(=O)C1CCCCC1 (stereo unspecified),-2,-3,2,-1,-2,1,x,x
C=CCOc1c(CNc2ccc(C(=O)O)cc2)cccc1OC,-1,x,-1,0,3,0,x,x
